The full ranking holds about 16,000 sequences; the median of “rpm ratio (pull-down/input)” is about 0.94, and the highest 2% start at about 1.7. This is one part of a sample in which the highest values are shown more often than they occur.
The sequences below were run against T1, MBP-FoxP1dN (Mus musculus, UniProt P58462 326-579) (assay: PD-seq (MBP pull-down with sequencing); 20 mM Tris-HCl pH 7.5, 100 mM NaCl, 1.5 mM MgCl2, 0.4 uM protein, 0.1 uM dsDNA library, 30 min, room temperature, amylose pull-down; high values mean tight binding). Details: protein: recombinant; tags: His6-MBP; chain copies: 2; dsDNA, one strand shown.
T1 sequence: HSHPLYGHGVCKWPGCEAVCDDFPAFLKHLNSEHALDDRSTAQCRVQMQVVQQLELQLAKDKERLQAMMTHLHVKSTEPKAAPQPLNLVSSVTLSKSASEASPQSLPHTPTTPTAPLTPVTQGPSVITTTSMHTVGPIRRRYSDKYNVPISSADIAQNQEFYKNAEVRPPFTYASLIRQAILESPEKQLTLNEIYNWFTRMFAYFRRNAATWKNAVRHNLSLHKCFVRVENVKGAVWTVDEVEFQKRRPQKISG
Outline: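 Binding is reads-per-million enrichment of pull-down over input, with replicates pooled. It comes from 30 min room-temperature incubation in Tris pH 7.5 buffer with NaCl and MgCl2 of 0.4 µM His6-MBP-tagged, N-terminally truncated mouse FoxP3 or FoxP1 fragment from E. coli with 0.1 µM Klenow-filled degenerate double-stranded DNA library, followed by amylose resin capture, three washes and Illumina sequencing of the released DNA.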
In the case of “GATGATTGTTCTCCCAGCTGATGAATTACAAAATTCGAGTAAACAAATTTTCCTAATCTTTCTGTTCAAGCGCCATCTAC”, the binding signal is reported as 1.37 RPM ratio (pull-down/input).
“GATGATTGTTCTCCCAGCTGATGAATTTATTCTTTCGAGTAAACAAATTTTCCTAATCTTTCTGTTCAAGCGCCATCTAC” was tested, and the binding signal was 1.34 RPM ratio (pull-down/input).
With “GATGATTGTTCTCCCAGCTGATGAATTCTACCCCTCGAGTAAACAAATTTTCCTAATCTTTCTGTTCAAGCGCCATCTAC” the binding signal was 0.797 RPM ratio (pull-down/input).
With “GATGATTGTTCTCCCAGCTGATGAATTAGTGTGTTCGAGTAAACAAATTTTCCTAATCTTTCTGTTCAAGCGCCATCTAC” the binding signal was 1.35 RPM ratio (pull-down/input).
“GATGATTGTTCTCCCAGCTGATGAATTACTAATTTCGAGTAAACAAATTTTCCTAATCTTTCTGTTCAAGCGCCATCTAC” was tested, and the binding signal was 1.25 RPM ratio (pull-down/input).
“GATGATTGTTCTCCCAGCTGATGAATTTTCTATTTCGAGTAAACAAATTTTCCTAATCTTTCTGTTCAAGCGCCATCTAC” was tested, and the binding signal was 0.975 RPM ratio (pull-down/input).
“GATGATTGTTCTCCCAGCTGATGAATTTGATGCGTCGAGTAAACAAATTTTCCTAATCTTTCTGTTCAAGCGCCATCTAC” was tested, and the binding signal was 1.13 RPM ratio (pull-down/input).
With “GATGATTGTTCTCCCAGCTGATGAATTATCTTGGTCGAGTAAACAAATTTTCCTAATCTTTCTGTTCAAGCGCCATCTAC” the binding signal was 0.937 RPM ratio (pull-down/input).
With “GATGATTGTTCTCCCAGCTGATGAATTGCGGCAGTCGAGTAAACAAATTTTCCTAATCTTTCTGTTCAAGCGCCATCTAC” the binding signal was 0.919 RPM ratio (pull-down/input).
“GATGATTGTTCTCCCAGCTGATGAATTGCCTAAGTCGAGTAAACAAATTTTCCTAATCTTTCTGTTCAAGCGCCATCTAC” was tested, and the binding signal was 0.889 RPM ratio (pull-down/input).
“GATGATTGTTCTCCCAGCTGATGAATTACGGGGTTCGAGTAAACAAATTTTCCTAATCTTTCTGTTCAAGCGCCATCTAC” was tested, and the binding signal was 0.931 RPM ratio (pull-down/input).
With “GATGATTGTTCTCCCAGCTGATGAATTAATGCCGTCGAGTAAACAAATTTTCCTAATCTTTCTGTTCAAGCGCCATCTAC” the binding signal was 1.11 RPM ratio (pull-down/input).
“GATGATTGTTCTCCCAGCTGATGAATTGTTTGCTTCGAGTAAACAAATTTTCCTAATCTTTCTGTTCAAGCGCCATCTAC” was tested, and the binding signal was 2.2 RPM ratio (pull-down/input).
With “GATGATTGTTCTCCCAGCTGATGAATTGTGTTAATCGAGTAAACAAATTTTCCTAATCTTTCTGTTCAAGCGCCATCTAC” the binding signal was 1.27 RPM ratio (pull-down/input).
With “GATGATTGTTCTCCCAGCTGATGAATTAACAGACTCGAGTAAACAAATTTTCCTAATCTTTCTGTTCAAGCGCCATCTAC” the binding signal was 0.866 RPM ratio (pull-down/input).
In the case of “GATGATTGTTCTCCCAGCTGATGAATTTGCGTTGTCGAGTAAACAAATTTTCCTAATCTTTCTGTTCAAGCGCCATCTAC”, the binding signal is reported as 1.29 RPM ratio (pull-down/input).
“GATGATTGTTCTCCCAGCTGATGAATTATTTGCATCGAGTAAACAAATTTTCCTAATCTTTCTGTTCAAGCGCCATCTAC” was tested, and the binding signal was 1.89 RPM ratio (pull-down/input).
In the case of “GATGATTGTTCTCCCAGCTGATGAATTCCACCACTCGAGTAAACAAATTTTCCTAATCTTTCTGTTCAAGCGCCATCTAC”, the binding signal is reported as 0.844 RPM ratio (pull-down/input).
In the case of “GATGATTGTTCTCCCAGCTGATGAATTATTGAGCTCGAGTAAACAAATTTTCCTAATCTTTCTGTTCAAGCGCCATCTAC”, the binding signal is reported as 0.941 RPM ratio (pull-down/input).
In the case of “GATGATTGTTCTCCCAGCTGATGAATTTTGGCGATCGAGTAAACAAATTTTCCTAATCTTTCTGTTCAAGCGCCATCTAC”, the binding signal is reported as 0.955 RPM ratio (pull-down/input).
With “GATGATTGTTCTCCCAGCTGATGAATTATTTACTTCGAGTAAACAAATTTTCCTAATCTTTCTGTTCAAGCGCCATCTAC” the binding signal was 2.15 RPM ratio (pull-down/input).
